Experimental data taken from PubChem BioAssay (Tox21).
Values joined by “and” are separate entries in the source; they are usually repeats but may differ in a detail not shown here. Equal entries are not always repeated. Inconclusive results are not listed. Where a call stands in place of a potency, no number is given. Some compounds were tested as several samples or in several runs, with calls that do not always agree. Active and inactive are the calls of the source. Unless noted, the call rests on the fitted dose curve.

Tests used:
[1] = Nuclear factor erythroid 2-related factor 2/antioxidant responsive element (Nrf2/ARE) small molecule agonists: qHTS cell viability counter screen in human keratinocytes (AID 1919968; active means well fitted curve in the direction sought with a large enough effect in the repeat runs; an effect the other way counts as inactive or inconclusive; further: nearly all actives have a fitted effect of over 55% in size; further: potency means the concentration at half of the fitted maximal effect)
Procedure, shortened: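 CellTiter-Fluor fluorescence, read 1 h after reagent, gave viability in the same wells as the ARE-luciferase assay. KeratinoSens cells (1,500/well) had 23 h compound exposure at 37 C/5% CO2 following 5 h plating.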

[2] = Nuclear factor erythroid 2-related factor 2/antioxidant responsive element (Nrf2/ARE) small molecule agonists: luciferase reporter gene qHTS assay in human keratinocytes (AID 1919969); further: nearly all actives have a fitted effect of over 35% in size; further: potency means the concentration at half of the fitted maximal effect
[3] = target: Gonadotropin-releasing hormone receptor (Homo sapiens) (UniProt P30968); assay: Human gonadotropin-releasing hormone receptor (GnRHR) small molecule agonists, calcium flux assay in GnRHR-HEK293 cells (AID 1920063); further: nearly all actives have a fitted effect of over 35% in size
Procedure, shortened: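 Agonist mode: compounds at 15 concentrations, in triplicate, went onto calcium dye-loaded GnRHR-HEK293 cells. Intracellular calcium was then followed as 480/540 nm fluorescence at 1 s intervals over 3 min.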

[4] = target: KiSS-1 receptor (Homo sapiens) (UniProt Q969F8); assay: Human kisspeptin (KISS1R) small molecule agonists, calcium flux assay in KISS1R-HEK293 cells (AID 1920064; active means well fitted curve in the direction sought with a large enough effect in the repeat runs; an effect the other way counts as inactive or inconclusive)
Procedure, shortened: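 Agonist mode: intracellular calcium rise tracked at 1 s intervals over 3 min (480/540 nm) immediately after compound addition to dye-loaded KISS1R-HEK293 stable cells. Each compound tested at 15 concentrations in triplicate.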

[5] = G protein-coupled receptor (GPCR) small molecule agonists, calcium flux assay: HEK293 wild type cell line counter screen (AID 1920065)
Procedure, shortened: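 Calcium flux counter screen: compound added in agonist mode at 15 concentrations in triplicate to dye-loaded parental HEK293 cells. Fluorescence (480/540) read kinetically for 3 min; ATP served as positive control.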

[6] = p53 small molecule agonists, cell-based qHTS assay with human liver microsomes (AID 1963577);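 further: p53 response element beta-lactamase reporter cells with liver microsomes plus NADPH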
Procedure, shortened: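 Steps: plate p53RE-bla cells, incubate 5 h at 37 C; add compound in DMSO; add microsomes (0.5 mg/mL final) and NADPH (0.5 mg/mL final); incubate 16 h at 37 C; add LiveBLAzer, 2 h RT; read fluorescence.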

[7] = p53 small molecule agonists, cell-based qHTS assay with rat liver microsomes (AID 1963578); further: potency means the concentration at half of the fitted maximal effect
Procedure, shortened: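 Metabolic activation is supplied by rat liver microsomes with NADPH (each 0.5 mg/mL final). p53RE-bla cells incubate with compound 16 h at 37 C; reporter activity is measured by LiveBLAzer fluorescence.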

[8] = p53 small molecule agonists, cell-based qHTS assay with human liver microsomes: qHTS cell viability counter screen (AID 1963579); further: nearly all actives have a fitted effect of over 45% in size; further: potency means the concentration at half of the fitted maximal effect
Procedure, shortened: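 After the 460/530 nm beta-lactamase read, CellTiter-Glo was added to the same wells and luminescence measured after 30 min at room temperature, giving viability of p53RE-bla cells treated 16 h with compounds plus microsomes and NADPH.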

[9] = p53 small molecule agonists, cell-based qHTS assay with rat liver microsomes: qHTS cell viability counter screen (AID 1963580); further: nearly all actives have a fitted effect of over 45% in size; further: potency means the concentration at half of the fitted maximal effect
Procedure, shortened: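 After the beta-lactamase ratio was read, CellTiter-Glo was added to the same wells and luminescence measured at 30 min; cells had been treated 16 h at 37 C with compounds, rat liver microsomes and NADPH (0.5 mg/mL final each).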

[10] = p53 small molecule agonists, cell-based qHTS assay: qHTS cell viability counter screen (AID 1963581); further: nearly all actives have a fitted effect of over 45% in size; further: potency means the concentration at half of the fitted maximal effect
Procedure, shortened: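 Counter screen read by CellTiter-Glo luminescence (ATP content, 30 min at room temperature), run in the same wells as the beta-lactamase reporter read. HCT-116 p53RE-bla cells saw compounds for 16 h at 37 C.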

[11] = p53 small molecule agonists, cell-based qHTS assay (AID 1963582; active means well fitted activation curve with a large enough effect in the signal ratio in the repeat runs, not every such curve was filed as active; the % refers to the signal ratio; further: potency means the concentration at half of the fitted maximal effect)
Procedure, shortened: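 Read-out is beta-lactamase FRET fluorescence after 2 h at room temperature with LiveBLAzer B/G substrate. p53 response element-bla cells were treated 16 h at 37 C with compounds in DMSO, added 5 h after seeding.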

[12] = cAMP Responsive Elements (CRE) small molecule agonists, cell-based qHTS assay (AID 1963590)
Procedure, shortened: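 Agonist mode: compound added to CRE-bla HEK 293T cells (2,000/well, 18 h after plating) for 3 h at 37 C/5% CO2. Reporter activity detected via FRET beta-lactamase substrate, 2 h room-temperature loading.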

[13] = cAMP Responsive Elements (CRE) small molecule antagonists, cell-based qHTS assay (AID 1963591; active means well fitted inhibition curve with a large enough effect in the signal ratio in the repeat runs, not every such curve was filed as active; the % refers to the signal ratio)
Procedure, shortened: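 Antagonist mode: compounds are added alongside the adenylyl cyclase activator NKH477 (0.25 uM final) to CRE-bla HEK293T cells for 3 h. LiveBLAzer FRET substrate, 2 h at room temperature, reports bla expression.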

[14] = target: Beta-2 adrenergic receptor (Homo sapiens) (UniProt P07550); assay: Adrenergic beta2 receptor (ADRB2) small molecule antagonists, cell-based qHTS assay (AID 1963592); further: series mostly up to about 92 µM; nearly all actives have a fitted effect of over 50% in size
Procedure, shortened: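 Assay format: CHO-ADRB2 cells, 18-20hr seeding at 37C/5% CO2, then compound plus 1nM isoproterenol agonist mix for 0.5hr RT. Homogeneous time-resolved fluorescence cAMP detection after 1hr, expressed as 665/615 nm ratio.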

[15] = target: Beta-2 adrenergic receptor (Homo sapiens) (UniProt P07550); assay: Adrenergic beta2 receptor (ADRB2) small molecule agonists, cell-based qHTS assay (AID 1963593);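 further: CHO cells stably overexpressing human ADRB2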
Procedure, shortened: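 CHO cells stably over-expressing ADRB2 were plated overnight at 37C, then dosed with compounds plus a stimulation mix containing 100uM IBMX and 25uM Ro-20-1724 for 0.5hr at room temperature. cAMP was measured by HTRF competition, 1hr.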

[16] = target: D(2) dopamine receptor (Homo sapiens) (UniProt P14416); assay: Dopamine D2 receptor (DRD2) small molecule agonists, cell-based qHTS assay (AID 1963594); further: nearly all actives have a fitted effect of over 35% in size
Procedure, shortened: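 HEK293 cells stably expressing human DRD2, pre-treated with PDE inhibitor Ro20-1724 (0.1 mM final) and compound 10 min at room temperature, then stimulated with NKH477 (200nM […]) for 30 min. cAMP read by HTRF (665/620 nm).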

[17] = target: D(2) dopamine receptor (Homo sapiens) (UniProt P14416); assay: Dopamine D2 receptor (DRD2) small molecule antagonists, cell-based qHTS assay (AID 1963595; active means well fitted inhibition curve with a large enough effect in the signal ratio in the repeat runs, with a control signal flat; the % refers to the signal ratio; further: potency means the concentration at half of the fitted maximal effect)
Procedure, shortened: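 HEK293 cells stably expressing DRD2, preincubated with 0.1 mM Ro20-1724 and compounds 10 min, were stimulated with 200 nM NKH477 plus 12 nM quinpirole for 30 min at room temperature; cAMP measured by HTRF (665/620 nm).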

[18] = target: 5-hydroxytryptamine receptor 2A (Homo sapiens) (UniProt P28223); assay: 5-hydroxytryptamine receptor 2A (HTR2A) small molecule agonists, cell-based qHTS assay (AID 1963587); further: nearly all actives have a fitted effect of over 30% in size
Procedure, shortened: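 CHO cells stably expressing human HTR2A, plated 18 h, loaded with calcium dye 1 h at 37 C. Agonist mode: compounds added and intracellular calcium fluorescence recorded kinetically for 2 min at 1 sec intervals.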

[19] = target: Muscarinic acetylcholine receptor M1 (Homo sapiens) (UniProt P11229); assay: Cholinergic receptor muscarinic 1 (CHRM1) small molecule agonists, cell-based qHTS assay (AID 1963589); further: nearly all actives have a fitted effect of over 35% in size
Procedure, shortened: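 Agonist-mode calcium-flux screen: compounds at 15 concentrations, three independent runs, were pin-transferred onto dye-loaded human CHRM1-CHO cells. Fluorescence was then recorded kinetically every second over minutes.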

KiSS-1 receptor (Homo sapiens), sequence (Q969F8 whole entry, looked up): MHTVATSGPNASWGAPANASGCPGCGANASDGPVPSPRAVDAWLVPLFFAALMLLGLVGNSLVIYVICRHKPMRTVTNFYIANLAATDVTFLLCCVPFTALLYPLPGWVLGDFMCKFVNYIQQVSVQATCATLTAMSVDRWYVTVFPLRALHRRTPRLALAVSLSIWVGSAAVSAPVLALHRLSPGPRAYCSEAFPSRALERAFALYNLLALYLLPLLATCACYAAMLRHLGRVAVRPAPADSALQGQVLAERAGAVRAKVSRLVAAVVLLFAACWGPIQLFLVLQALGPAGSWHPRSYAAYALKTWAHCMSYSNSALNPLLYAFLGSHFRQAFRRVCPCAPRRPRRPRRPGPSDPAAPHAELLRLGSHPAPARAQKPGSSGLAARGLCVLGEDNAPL
Beta-2 adrenergic receptor (Homo sapiens), sequence (P07550 whole entry, looked up): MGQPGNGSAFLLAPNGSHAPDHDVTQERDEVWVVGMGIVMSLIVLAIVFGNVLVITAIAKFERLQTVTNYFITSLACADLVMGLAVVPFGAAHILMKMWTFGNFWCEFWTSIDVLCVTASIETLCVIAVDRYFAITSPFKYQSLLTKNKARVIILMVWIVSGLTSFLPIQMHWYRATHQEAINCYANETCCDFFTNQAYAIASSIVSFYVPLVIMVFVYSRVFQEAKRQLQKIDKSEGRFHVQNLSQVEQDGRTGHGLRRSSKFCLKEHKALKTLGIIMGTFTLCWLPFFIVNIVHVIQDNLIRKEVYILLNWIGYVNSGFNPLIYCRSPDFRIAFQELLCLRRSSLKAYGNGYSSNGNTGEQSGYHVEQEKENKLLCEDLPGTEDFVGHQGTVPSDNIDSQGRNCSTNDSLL
Gonadotropin-releasing hormone receptor (Homo sapiens), sequence (P30968 whole entry, looked up): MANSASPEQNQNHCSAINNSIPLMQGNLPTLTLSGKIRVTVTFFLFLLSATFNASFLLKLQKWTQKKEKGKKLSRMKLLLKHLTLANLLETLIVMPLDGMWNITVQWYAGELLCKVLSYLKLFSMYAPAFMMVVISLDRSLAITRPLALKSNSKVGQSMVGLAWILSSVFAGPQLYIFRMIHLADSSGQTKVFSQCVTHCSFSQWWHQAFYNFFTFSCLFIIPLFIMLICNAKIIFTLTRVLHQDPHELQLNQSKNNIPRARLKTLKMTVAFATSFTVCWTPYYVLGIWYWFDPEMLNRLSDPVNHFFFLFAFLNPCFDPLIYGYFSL
Muscarinic acetylcholine receptor M1 (Homo sapiens), sequence (P11229 whole entry, looked up): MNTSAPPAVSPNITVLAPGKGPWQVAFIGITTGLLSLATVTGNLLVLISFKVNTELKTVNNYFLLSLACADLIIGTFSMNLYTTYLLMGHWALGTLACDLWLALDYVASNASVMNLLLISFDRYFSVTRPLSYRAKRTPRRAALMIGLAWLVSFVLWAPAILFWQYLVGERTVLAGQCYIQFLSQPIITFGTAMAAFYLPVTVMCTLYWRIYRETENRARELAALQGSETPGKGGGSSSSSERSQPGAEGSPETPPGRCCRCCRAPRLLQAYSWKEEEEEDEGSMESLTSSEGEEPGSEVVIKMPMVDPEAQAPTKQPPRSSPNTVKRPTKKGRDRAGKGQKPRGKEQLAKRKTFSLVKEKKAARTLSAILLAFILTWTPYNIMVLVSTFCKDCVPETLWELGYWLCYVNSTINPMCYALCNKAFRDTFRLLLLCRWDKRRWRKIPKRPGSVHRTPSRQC
D(2) dopamine receptor (Homo sapiens), sequence (P14416 whole entry, looked up): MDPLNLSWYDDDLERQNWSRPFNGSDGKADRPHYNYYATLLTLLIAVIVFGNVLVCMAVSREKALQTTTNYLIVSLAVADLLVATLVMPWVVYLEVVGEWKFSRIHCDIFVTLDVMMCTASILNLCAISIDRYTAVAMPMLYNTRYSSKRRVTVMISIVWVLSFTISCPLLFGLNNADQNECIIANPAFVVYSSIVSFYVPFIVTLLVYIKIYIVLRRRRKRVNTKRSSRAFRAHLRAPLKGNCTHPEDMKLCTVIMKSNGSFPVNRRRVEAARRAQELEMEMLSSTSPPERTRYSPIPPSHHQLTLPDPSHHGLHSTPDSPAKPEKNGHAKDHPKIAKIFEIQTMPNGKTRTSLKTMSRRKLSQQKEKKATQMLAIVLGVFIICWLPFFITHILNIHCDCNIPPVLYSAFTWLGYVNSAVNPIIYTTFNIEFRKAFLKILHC
5-hydroxytryptamine receptor 2A (Homo sapiens), sequence (P28223 whole entry, looked up): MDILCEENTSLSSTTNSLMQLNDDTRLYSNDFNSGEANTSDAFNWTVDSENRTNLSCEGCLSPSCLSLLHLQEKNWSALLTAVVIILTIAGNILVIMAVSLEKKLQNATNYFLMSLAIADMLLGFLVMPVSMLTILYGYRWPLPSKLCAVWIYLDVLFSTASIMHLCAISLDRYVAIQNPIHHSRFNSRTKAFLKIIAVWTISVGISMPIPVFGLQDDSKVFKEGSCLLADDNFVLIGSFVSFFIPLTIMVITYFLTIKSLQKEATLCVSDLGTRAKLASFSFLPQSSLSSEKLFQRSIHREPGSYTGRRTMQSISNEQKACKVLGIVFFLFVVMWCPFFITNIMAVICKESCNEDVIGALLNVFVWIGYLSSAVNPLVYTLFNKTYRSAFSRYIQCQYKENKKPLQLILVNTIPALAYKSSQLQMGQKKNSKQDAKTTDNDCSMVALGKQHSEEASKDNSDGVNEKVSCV

| SMILES | Potency [1] | Potency [2] | Potency [3] | Potency [4] | Potency [5] | Potency [6] | Potency [7] | Potency [8] | Potency [9] | Potency [10] | Potency [11] | Potency [12] | Potency [13] | Potency [14] | Potency [15] | Potency [16] | Potency [17] | Potency [18] | Potency [19] |
| --- | --- | --- | --- | --- | --- | --- | --- | --- | --- | --- | --- | --- | --- | --- | --- | --- | --- | --- | --- |
| OC[C@@H](O)[C@@H](O)[C@H](O)[C@H](O)CO | inactive | inactive | inactive | inactive | inactive | inactive | inactive | inactive | inactive | inactive | inactive | inactive | inactive | inactive | inactive | inactive | inactive | – | – |
| c1ccc2c(c1)c1cccc3ccc4cccc2c4c31 | inactive | inactive | inactive | inactive | inactive | inactive | 32.2 µM (active) | inactive | inactive | inactive | 45.4 µM (active) and inactive | inactive | inactive | inactive | – | inactive | inactive | – | – |
| CN(C)C=O | inactive | inactive | inactive | inactive | inactive | inactive | inactive | inactive | inactive | inactive | inactive | inactive | inactive | inactive | inactive | inactive | inactive | – | – |
| CC1(C)[C@@H]2CC[C@@]1(C)C(=O)C2 | inactive | inactive | inactive | inactive | inactive | inactive | inactive | inactive | inactive | inactive | inactive | inactive | inactive | inactive | – | inactive | inactive | – | – |
| CC(O)C(=O)O (centres undefined) | inactive | inactive | inactive | inactive | inactive | inactive | inactive | inactive | inactive | inactive | inactive | inactive | inactive | inactive | inactive | inactive | inactive | – | – |
| Cc1ncc([N+](=O)[O-])n1CCO | inactive | inactive | inactive | inactive | inactive | inactive | inactive | inactive | inactive | inactive | inactive | inactive | inactive | inactive | inactive | inactive | inactive | – | – |
| Cc1c(OCC(F)(F)F)ccnc1CS(=O)c1nc2ccccc2[nH]1 (centres undefined) | inactive | 24.3 µM (active) and 33.5 µM (active) | inactive | inactive | inactive | inactive | inactive | inactive | inactive | inactive | inactive | inactive | inactive | inactive | inactive | inactive | – | – | – |
| COC(=O)c1ccc(O)cc1 | inactive | inactive | inactive | inactive | inactive | inactive | inactive | inactive | inactive | inactive | inactive | inactive | inactive | inactive | inactive | inactive | inactive | – | – |
| CCc1cccc2c3c([nH]c12)C(CC)(CC(=O)O)OCC3 (centres undefined) | inactive | inactive | inactive | inactive | inactive | inactive | inactive | inactive | inactive | inactive | inactive | inactive | inactive | inactive | inactive | inactive | inactive and 23.7 µM (active) | – | – |
| CC1(C)S[C@@H]2[C@H](NC(=O)[C@H](N)c3ccccc3)C(=O)N2[C@H]1C(=O)O | inactive | inactive | inactive | inactive | inactive | inactive | inactive | inactive | inactive | inactive | inactive | inactive | inactive | – | inactive | inactive | inactive | – | – |
| O=c1[nH]cc(F)c(=O)[nH]1 | 5.65 µM (active) and inactive | inactive | inactive | inactive | inactive | inactive | inactive | inactive | 47.5 µM (active) and inactive | inactive | 2.63 µM (active) and 7.93 µM (active) | inactive | inactive | inactive | – | inactive | inactive | – | – |
| CN1C(=O)CC[C@H]1c1cccnc1 | inactive | inactive | inactive | inactive | inactive | inactive | inactive | inactive | inactive | inactive | inactive | inactive | inactive | – | inactive | inactive | inactive | inactive | – |
| O=C1O[C@H]([C@@H](O)CO)C(O)=C1O | inactive | inactive and 61.1 µM (active) | inactive | inactive | inactive | inactive | inactive | inactive | inactive | inactive | inactive | inactive | inactive | – | inactive | inactive | inactive | – | – |
| NC(=NCCCCCCN=C(N)/N=C(\N)Nc1ccc(Cl)cc1)/N=C(\N)Nc1ccc(Cl)cc1 | 24.2 µM (active) [middle of 5 runs] | inactive | inactive | inactive | inactive | inactive | inactive | 40.4 µM (active) and 28.7 µM (active) and inactive | 32.1 µM (active) and 41.5 µM (active) and inactive | 45.3 µM (active) and inactive | inactive | inactive | inactive | – | – | inactive | – | inactive | inactive |
| Cc1cc(C)nc(NS(=O)(=O)c2ccc(N)cc2)n1 | inactive | inactive | inactive | inactive | inactive | inactive | inactive | inactive | inactive | inactive | inactive | inactive | inactive | inactive | inactive | inactive | inactive | – | – |
| O=C(O)c1ccc2c(c1)C(=O)OC2=O | inactive | inactive | inactive | inactive | inactive | inactive | inactive | inactive | inactive | inactive | inactive | inactive | inactive | inactive | inactive | inactive | inactive | inactive | inactive |
| OCCO | inactive | inactive | inactive | inactive | inactive | inactive | inactive | inactive | inactive | inactive | inactive | inactive | inactive | inactive | inactive | inactive | inactive | – | – |
